Experimental data: PMC4336329 (PLoS ONE, 2015)
Among all 310,000 compounds or so, about 14,000 (4.5%) showed an effect of 50% or more. The effect is printed as a negative number. This excerpt belongs to a sample that is enriched for strong results.

molecular target: human ether-à-go-go-related gene (hERG) potassium channel (human, UniProt Q12809); test: primary screen, population patch clamp on CHO cells stably expressing hERG; higher = less effect of the substance
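Also: peak tail current of the secondary pulse compared with the same well before compound.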

Sequence of human ether-à-go-go-related gene (hERG) potassium channel (Q12809 whole entry, looked up): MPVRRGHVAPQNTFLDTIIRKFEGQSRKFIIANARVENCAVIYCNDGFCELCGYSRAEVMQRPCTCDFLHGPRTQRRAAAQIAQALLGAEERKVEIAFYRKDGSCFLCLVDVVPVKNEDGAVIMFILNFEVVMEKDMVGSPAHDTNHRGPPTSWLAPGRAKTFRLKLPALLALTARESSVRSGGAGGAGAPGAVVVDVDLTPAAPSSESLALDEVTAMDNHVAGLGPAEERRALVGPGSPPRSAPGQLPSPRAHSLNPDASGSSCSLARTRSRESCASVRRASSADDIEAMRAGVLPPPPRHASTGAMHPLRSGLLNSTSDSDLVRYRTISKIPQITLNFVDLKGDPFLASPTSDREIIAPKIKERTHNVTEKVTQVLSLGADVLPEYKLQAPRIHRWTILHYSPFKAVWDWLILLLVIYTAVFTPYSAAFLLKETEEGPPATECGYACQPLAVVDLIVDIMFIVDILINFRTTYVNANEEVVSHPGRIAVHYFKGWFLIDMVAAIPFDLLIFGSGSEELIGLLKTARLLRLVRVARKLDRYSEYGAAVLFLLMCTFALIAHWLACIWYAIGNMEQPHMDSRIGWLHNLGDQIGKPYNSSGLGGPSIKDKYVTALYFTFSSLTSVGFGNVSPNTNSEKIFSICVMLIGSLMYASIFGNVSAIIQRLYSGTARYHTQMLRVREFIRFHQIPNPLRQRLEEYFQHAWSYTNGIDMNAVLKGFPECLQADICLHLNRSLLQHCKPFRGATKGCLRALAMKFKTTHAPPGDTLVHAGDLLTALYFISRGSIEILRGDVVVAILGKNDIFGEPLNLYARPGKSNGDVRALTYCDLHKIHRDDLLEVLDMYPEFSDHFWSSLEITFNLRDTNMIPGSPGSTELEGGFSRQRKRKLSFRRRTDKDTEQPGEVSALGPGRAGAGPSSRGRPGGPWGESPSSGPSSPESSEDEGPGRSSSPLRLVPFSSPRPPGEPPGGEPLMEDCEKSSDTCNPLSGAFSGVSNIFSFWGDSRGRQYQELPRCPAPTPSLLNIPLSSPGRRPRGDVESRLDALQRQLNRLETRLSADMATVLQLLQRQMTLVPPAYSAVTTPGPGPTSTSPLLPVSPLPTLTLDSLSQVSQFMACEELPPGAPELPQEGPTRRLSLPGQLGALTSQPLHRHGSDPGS

Structure (SMILES) | hERG current change (%, negative = inhibition) at 10uM
Cc1ccccc1-c1nc(CN2CCC(C(=O)N3CCC(C(N)=O)CC3)CC2)c(C)o1 | 2.7%
O=C(c1ccccc1F)N1CCC2(CC1)OCCO2 | 30.8%
Cc1ccc2cc(CCNC(=O)c3ccc4c(c3)OCO4)c(=O)[nH]c2c1C | 4.17%
Cc1cc(C)c(S(=O)(=O)N2CCN(C(=O)C3CCCO3)CC2)c(C)c1 (stereo not shown) | -17.1%
O=C(NC1CCCc2ccccc21)c1ccc(Br)cc1 (stereo not shown) | -7.78%
C=CCn1c(SCc2ccc(C(=O)Nc3ccccc3)cc2)nnc1-c1ccccc1 | -5.06%
COc1cc(C2C(C#N)=C(N)Oc3cc(N(C)C)ccc32)cc2c1OCO2 (stereo not shown) | -6.32%
CCN1CCN(S(=O)(=O)Cc2ccccc2)CC1 | 8.52%
COc1ccccc1Nc1nc(N)nc(CN2CCC(C)CC2)n1 | -67.5%
COc1ccc(N2CCN(S(=O)(=O)CCNC(=O)COc3ccccc3C)CC2)cc1 | 1.17%
CCOC(=O)C(=O)N(Nc1ccccc1C)c1ccccc1C | -14.3%
CCOc1ccc(CC(=O)N/N=C/c2cccnc2)cc1OCC | 14%
COc1ccc(Nc2ccc(C(N)=O)cc2[N+](=O)[O-])cc1 | 7.18%
Cc1ccc(NC(=O)c2cc(=O)n(Cc3ccccc3)c(=O)[nH]2)cc1C | 35.8%
CCNC(=O)/C(C#N)=C/c1c(N2CCOCC2)nc2ccccn2c1=O | -4.68%
CC(C)OP(=O)(c1ccccc1)c1ccccc1 | -3.71%
Cn1nc(C(=O)N2CCN(C(c3ccccc3)c3ccccc3)CC2)c2ccccc2c1=O | -35.2%
O=C(NCC(=O)N1CCC(Cc2ccccc2)CC1)c1ccc(Cl)cc1 | -23.3%
Cn1c(CN2CCCC2)nc2cc(NC(=O)c3ccco3)ccc21 | 7.42%
CCOc1cc(C(=O)Nc2ccc([N+](=O)[O-])cn2)cc(OCC)c1OCC | -29%
NC(=O)c1ccc(-n2nnnc2SCC(=O)Nc2ccccc2-c2ccccc2)cc1 | -58.1%
Cc1ccc(S(=O)(=O)Oc2ccc(/C=N/N=C3/NC(=O)C(CC(=O)O)S3)cc2)cc1[N+](=O)[O-] (stereo not shown) | 24%
COc1ccc(F)cc1CN1CCN(CC(=O)Nc2ccccc2C(=O)NC2CC2)CC1 | -87.6%
O=S(=O)(Nc1ccc2c(c1)nc1n2CCN(Cc2ccccc2)C1)c1ccc(F)cc1 | -50.4%
O=C(NCc1ccc(Cl)cc1)C1CCN(S(=O)(=O)c2ccccc2)CC1 | 13%
Cc1cc(C(=O)Nc2c(C)nn(Cc3ccccc3)c2C)on1 | 1.26%
O=C(c1cccs1)N1CCN(S(=O)(=O)c2ccccc2)CC1 | -6.98%
COCCSc1ccccc1C(=O)N1CCc2ccccc21 | 15.1%

Structure (SMILES) | hERG current change (%, negative = inhibition) at 10uM
CC(=O)Nc1ccc(NC2=CC(=O)c3ccccc3C2=O)cc1 | 11.6%
O=C(COc1ccccc1[N+](=O)[O-])Nc1ccccc1N1CCCC1 | -29.1%
Cc1noc(/C=C/c2ccccc2F)c1S(=O)(=O)N1CCC(C(=O)N2CCN(C)CC2)CC1 | -19.5%
c1ccc(N2CCN(c3nc4cc5c(cc4s3)OCO5)CC2)cc1 | -11.2%
C/C(=N\NC(=O)c1ccc(C)cc1)c1c(C)[nH]n(-c2ccccc2)c1=O | 14.2%
COc1ccc(-c2nc3cc(C)ccn3c2NCC2CCCO2)cc1OC.Cl (stereo not shown) | -71.2%
Cc1cccc(-n2ncc(C#N)c2-n2cccc2)c1 | -5.85%
O=C(C1CCCN(S(=O)(=O)c2cc(Cl)ccc2Cl)C1)N1CCCC1 (stereo not shown) | -19.5%
O=S(=O)(c1ccc(Cl)cc1)N1CCC(O)(CN2CCN(Cc3ccccc3)CC2)CC1 | -75.8%
CCC(C(=O)NC1CCCCCC1)n1nc(C)c2c(C)n(-c3ccccc3)nc2c1=O (stereo not shown) | -23.4%
CS(=O)(=O)c1ccc2nc(NC(=O)c3ccc(Cn4cc(Br)cn4)o3)sc2c1 | -27.1%
OCC1(CCc2ccccc2)CCCN(C/C=C/c2ccccc2)C1 (stereo not shown) | -73.5%
NC(=O)C1CCN(C(=O)CSc2nc3ccccc3[nH]2)CC1 | 4.06%
CCC1(C)Cc2ccccc2-c2nc(NCCCO)n(-c3ccccc3)c(=O)c21 (stereo not shown) | -48.6%
CC(C)N(C(=O)CSc1ccc(S(=O)(=O)N2CCCCC2)cn1)C(C)C | -15.7%
CN1CCN(CCC(=O)N/N=C/c2cc([N+](=O)[O-])ccc2OC(F)F)CC1 | 1.78%
Cc1ccc(/C=N/NC(=O)CSc2nc3ccccc3n2Cc2ccc(Cl)cc2)o1 | -16.2%
N#Cc1ccccc1COC(=O)CCC(=O)c1cccs1 | -4.58%
COc1ccc(N2CCN(CCNC(=O)CCN3C(=O)COc4ccccc43)CC2)cc1 | -47%
CCn1c(SCC(=O)Nc2nc3ccc(OC)cc3s2)nnc1-c1ccoc1C | -32.3%
CCCC(=O)Nc1ccc2c(c1)nc(CN1CCCC1)n2C | 11.7%
O=C(CN1CCCCCC1)Nc1ccc(Cl)cn1 | 1.45%
COc1ccccc1-c1cc(C(F)(F)F)nc(S(=O)(=O)CCCC(=O)N2CCOCC2)n1 | 2.47%
CCn1c(SCc2nc3ccccc3[nH]2)nnc1-c1ccc(OC)cc1 | -1.72%
COc1ccc(N2CC(C(=O)N3CCN(C(=O)c4ccco4)CC3)CC2=O)cc1 (stereo not shown) | -53.3%
CCC(C)NC(=O)CCc1nc2ccccc2n1-c1ccccc1 (stereo not shown) | 2.77%
CN1/C(=C\C(=O)CSc2nnc(N)s2)C(C)(C)c2ccccc21 | 0.532%
